Results on 17 molecules are retold here after ChEMBL document CHEMBL3433997, “St. Jude Leishmania screening dataset” (2016).

Assay type in all cases: functional
In experiment [1] the target is Solute carrier family 2, facilitated glucose transporter member 1 (Homo sapiens) (UniProt P11166). The experiment is described as follows: ST_JUDE_LEISH: Cytotoxicity at 2uM final concentration against transgenic Leishmania Mexicana promastigotes LmGLUT1 that are glucose transport deficient and complemented with the human glucose transporter GLUT1. Activity is measured by DNA content using SYBR green in vitro.
Chain of Solute carrier family 2, facilitated glucose transporter member 1 (Homo sapiens) (P11166 whole entry): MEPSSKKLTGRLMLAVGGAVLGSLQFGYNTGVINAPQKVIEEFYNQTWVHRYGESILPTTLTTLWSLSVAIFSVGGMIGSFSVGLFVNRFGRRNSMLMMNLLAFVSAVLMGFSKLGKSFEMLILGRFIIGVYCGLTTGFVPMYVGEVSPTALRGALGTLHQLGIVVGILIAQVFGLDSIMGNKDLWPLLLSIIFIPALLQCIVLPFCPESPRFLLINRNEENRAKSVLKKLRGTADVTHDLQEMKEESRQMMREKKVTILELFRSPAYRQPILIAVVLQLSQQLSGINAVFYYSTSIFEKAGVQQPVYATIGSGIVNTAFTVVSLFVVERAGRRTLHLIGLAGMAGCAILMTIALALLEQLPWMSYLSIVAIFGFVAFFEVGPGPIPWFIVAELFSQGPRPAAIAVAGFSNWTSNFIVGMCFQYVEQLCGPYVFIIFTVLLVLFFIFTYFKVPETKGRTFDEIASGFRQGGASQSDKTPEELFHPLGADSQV

Experiment [2] has as its target Hexose transporter 1 (Plasmodium falciparum) (UniProt O97467). The experiment is described as follows: ST_JUDE_LEISH: Cytotoxicity at 2uM final concentration against transgenic Leishmania Mexicana promastigotes LmPfHT that are glucose transport deficient and complemented with the Plasmodium falciparum hexose transporter. Activity is measured by DNA content using SYBR green in vitro.

Experiment [3] concerns the target Glucose transporter (Leishmania mexicana) (UniProt O61059). The experiment is described as follows: ST_JUDE_LEISH: Cytotoxicity at 2uM final concentration against transgenic Leishmania Mexicana promastigotes LmGT2 that are glucose transport deficient and complemented with the L. Mexicana glucose transporter 2. Activity is measured by DNA content using SYBR green in vitro.

With `COc1ccc(CCNCCCCCNCCCc2ccc(Cl)cc2)cc1OC`, the inhibition – broadly, the change of the read-out against control, counted positive when it falls – in experiment [1] was -1.33%; in experiment [2], -1.18%; in experiment [3] it was 0.25%.

As for `Cc1[nH]c(C)c(-c2ccc(-c3ccccc3Cl)nc2)c(=O)c1Cl`, the inhibition in experiment [1] stood at 3.05%; in experiment [2], 3.94%; in experiment [3], 3.11%.

As for `Cc1cc(NCC2CCN(CC3CCCCC3)C2)nc(Nc2ccc(Cl)cc2)n1` (stereo unspecified), the inhibition in experiment [1] worked out at 7.03%; in experiment [2], 5.29%; in experiment [3], 2.45%.

For `CCCN(CCC)CCCNc1ccc(C(=O)Nc2ccc(OCC)cc2)cc1[N+](=O)[O-]`, the inhibition in experiment [1] was determined as 32.8%; in experiment [2] it was 19.4%; in experiment [3], 5.32%.

In the case of `CCCNc1nc(NCc2c(C)cccc2C)nc(NC(C)(C)C)n1`, the inhibition in experiment [1] amounted to 6.93%; in experiment [2], 8.23%; in experiment [3] it was 1.74%.

In the case of `Cc1cc(NCc2ccccc2)nc2cc(O)ccc12`, the inhibition was 8.52% in experiment [1], 13.2% in experiment [2] and 7.14% in experiment [3].

Take `c1cc(CN2CCN(c3ccncc3)CC2)cc(-c2cccc(-c3nc4ccccc4[nH]3)c2)c1`: the inhibition in experiment [1] is 2.65%; in experiment [2], 2.34%; in experiment [3] it was 1.32%.

With `CCOc1cc(C)ccc1N(C1CCN(CCCCNC(=O)c2ccc(-c3ccc(C(F)(F)F)cc3)cc2)CC1)S(=O)(=O)c1ccccc1`, the values for the inhibition in experiment [1], in experiment [2] and in experiment [3] were 0.32%, 1.25% and -0.57%, respectively.

In the case of `N#Cc1ccc(CN2CCC(Oc3ccc(NC(=O)c4ccccc4)cc3Cl)CC2)cc1`, the inhibition in experiment [1] was 0.83%; in experiment [2] it was -1.16%; in experiment [3], 1.28%.

Turning to `Cc1c(Cn2ncc(N3CCC(N)CC3)c(Cl)c2=O)cccc1NC(=O)Nc1ccc(-c2ccccc2)cc1`, the inhibition is 3.52% in experiment [1], 4.24% in experiment [2] and 5.11% in experiment [3].

For the molecule `CC(C)CCNCc1ccc(OCc2cccc(C(=O)Nc3ccccc3)c2)c(I)c1`, the values for the inhibition in experiment [1], in experiment [2] and in experiment [3] were 3.34%, 3.14% and 1.47%, respectively.

Take `CCCCCCc1cc2cc(-c3csc(C=Cc4ccccc4)n3)c(=O)oc2cc1O`: the inhibition in experiment [1] was 9.95%; in experiment [2], 10.6%; in experiment [3], 9.7%.

For the molecule `COc1ccc(Nc2nc(NN=Cc3cc(Br)c(O)cc3O)nc(Nc3ccc([N+](=O)[O-])cc3)n2)cc1`, the inhibition in experiment [1] amounted to 0.58%; in experiment [2] it was 0.96%; in experiment [3], 1.09%.

For `Fc1ccccc1COc1ccc(Nc2ncnc3ccc(-c4nnc(C(F)(F)F)o4)cc23)cc1Cl`, the inhibition came out at 6.41% in experiment [1], 5.31% in experiment [2] and 2.13% in experiment [3].

For `CC[C@H](C)CNC(=O)c1cncc(-c2ccc(CNC3Cc4ccccc4C3)cc2)c1`, the figures for the inhibition in experiment [1], in experiment [2] and in experiment [3] were 6.08%, 6.72% and 5.96%, respectively.

For the molecule `CC(=O)c1cccc2cc(C(=O)NC3CCC(CCN4CCc5ccc(C#N)cc5C4)CC3)[nH]c12` (stereo unspecified), the inhibition in experiment [1] is 2.35%; in experiment [2], 2%; in experiment [3], -0.27%.

With `Cc1cc2nc(-c3ccc(/C=C/C(=O)NCCc4ccccc4)cc3)[nH]c2cc1C`, the figures for the inhibition in experiment [1], in experiment [2] and in experiment [3] were 1.09%, 0.54% and 0.56%, respectively.
